Structures are written as SMILES. “And” between values parts separate entries of the source, which are not always exact repeats. Equal entries are not always repeated. Inconclusive results are not listed. A number with no mark means an inactive call. The source made the active and inactive calls. Calls follow the shape of the dose curve; as a rule, active = well fitted inhibition curve with a large enough effect; inconclusive = small, poorly fitted or top-dose-only effect; inactive = flat fitted curve, though single readings scatter.

Test [1] is described as follows: Drug repurposing screens with cells derived from glioblastoma tumor samples (AID 1345199). Also: nearly all actives have a fitted effect of over 40% in size. The note with it: GBM patient neurospheres viability, ATP luminescence, 48 h. The gist of the method: (§1)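 Four patient lines of CD133+ GBM neurospheres were screened at several concentrations; hits were retested in those lines plus three slower-growing GBM lines, using 48-hour treatment and ATP-based viability.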

A further test concerns astro (control astrocytes). Described as above. The note with it: viability, ATP luminescence, 48 h; series mostly up to 45.9 µM. A digest of the protocol:
as §1

Where [2] appears, read: at 45.9 µM (top of the series), tumour line B.
The mark [3] stands for this setting: at 45.9 µM (top of the series), tumour line D.
[4] abbreviates: at 46.1 µM (top of the series), tumour line C.
The mark [5] stands for this setting: at 46 µM (top of the series), tumour line A.
% is scaled to controls: 0 for no effect and ±100 for the full control effect; potency is read from the fitted curve at half-maximal effect.

`CN1CCN(C2=Nc3ccccc3Cc3ccccc32)CC1`: the activity, negative = cell killing in test [1] (setting [2]) is -12%; in test [1] (setting [3]), -12.4%; in test [1] (setting [4]) it was -28.3%. Moreover, in test [1] (tumour line A), the Potency was 31.6 µM (active). For the same molecule, the Potency result with astro is “inactive”.
`C[C@H]1C[C@@H]2[C@H]([C@@H](O)C[C@@]3(C)[C@H]2CC[C@]3(O)C(=O)COC(=O)CCC(=O)O)[C@@]2(C)C=CC(=O)C=C12`: the activity, negative = cell killing was -16.2% in test [1] (setting [2]), -23.4% in test [1] (setting [3]), -16.8% in test [1] (setting [5]) and -3.84% in test [1] (setting [4]). Besides, the Potency entry in the test on astro is “inactive”.
The like results for `Cn1nnnc1SCC1=C(C(=O)O)N2C(=O)[C@@H](NC(=O)[C@H](OC=O)c3ccccc3)[C@H]2SC1` were, in that order, -10.5%, -17.5%, -11.9%, -8.9% and “inactive”.
For `O=P(O)(O)OC(CO)CO` the same measures were -13.5%, 14.6%, -6.76%, 3.76% and “inactive”.
Regarding `Nc1c(CC(=O)O)cccc1C(=O)c1ccccc1`, the activity, negative = cell killing is -6.42% and -16.2% in test [1] (setting [2]); 1.99% and -19.1% in test [1] (setting [3]); -11.4% in test [1] (setting [5]); -6.15% and -12.2% in test [1] (setting [4]). Further, the Potency result with astro was “inactive”.
Turning to `CC(=O)OCC(=O)[C@@]1(O)[C@H](C)C[C@H]2[C@@H]3C[C@H](F)C4=CC(=O)C=C[C@]4(C)[C@H]3[C@@H](O)C[C@@]21C`, the activity, negative = cell killing was 1.71% in test [1] (setting [2]), 2.28% in test [1] (setting [3]), -12.7% in test [1] (setting [5]) and 13.2% in test [1] (setting [4]). In the test on astro, the Potency entry is “inactive”.
The like results for `CCC(CN)CC(C)CCNCC(O)CNCC(C)CC(CC)CN` (stereo not drawn) were, in that order, -0.989%, -7.35%, -19.2%, -0.671% and “inactive”.
Consider `O=C1O[C@H]2[C@H](O)[C@@H]1OC(O)[C@H]2O` (stereo partly drawn), for which the activity, negative = cell killing was -7.22% in test [1] (setting [2]), -9.05% in test [1] (setting [3]), -25.4% in test [1] (setting [5]) and 16.3% in test [1] (setting [4]).
Turning to `CCN(CC)c1ccc(N=Nc2ccc(S(=O)(=O)N(C)C)cc2)c(S(=O)(=O)NCC[n+]2ccccc2)c1`, the activity, negative = cell killing in test [1] (setting [2]) is -13%; in test [1] (setting [3]) it was -3.67%; in test [1] (setting [4]), -10.2%. Also, the Potency in test [1] (tumour line A) was 35.5 µM (active). Moreover, the Potency entry in the test on astro is “inactive”.
On to `COCC1=C(C(=O)OC(C)OC(=O)OC(C)C)N2C(=O)[C@@H](NC(=O)/C(=N\OC)c3csc(N)n3)[C@H]2SC1` (stereo partly drawn), for which the activity, negative = cell killing was -23.6% and -15.3% in test [1] (setting [2]); 14.5% and -3.43% in test [1] (setting [3]); -24.7% in test [1] (setting [5]); 0.117% and 4.67% in test [1] (setting [4]).
For the molecule `C1CNCCN1`, the activity, negative = cell killing in test [1] (setting [2]) was -11%; in test [1] (setting [3]), -24.6%; in test [1] (setting [5]), -15.8%; in test [1] (setting [4]), -0.46%. The Potency entry in the test on astro was “inactive”.
As to `C[C@H]1C[C@H]2[C@@H]3CCC4=CC(=O)C=C[C@]4(C)[C@@]3(F)[C@@H](O)C[C@]2(C)[C@@]1(O)C(=O)CCl`, the activity, negative = cell killing is 1.74% in test [1] (setting [2]), -15.9% in test [1] (setting [3]) and 12.3% in test [1] (setting [4]). Moreover, the Potency in test [1] (tumour line A) is 35.5 µM (active). Moreover, the Potency entry with astro was “inactive”.
In the case of `NCCCC[C@H](NC(=O)[C@@H]1CCCN1C(=O)[C@@H]1CSSC[C@H](N)C(=O)N[C@@H](Cc2ccc(O)cc2)C(=O)N[C@@H](Cc2ccccc2)C(=O)N[C@@H](CCC(N)=O)C(=O)N[C@@H](CC(N)=O)C(=O)N1)C(=O)NCC(N)=O`, the activity, negative = cell killing in test [1] (setting [2]) was -6.49% and -12.6%; in test [1] (setting [3]) it was -7.59% and -12.4%; in test [1] (setting [5]) it was -33.8%; in test [1] (setting [4]), 13.1%. Also, the Potency entry with astro is “inactive”.
Take `CCCCCCCCCCCCCCCC(=O)OCCC1CCN(CCCN2c3ccccc3Sc3ccc(S(=O)(=O)N(C)C)cc32)CC1`: the activity, negative = cell killing in test [1] (setting [2]) is -1.24%; in test [1] (setting [3]), -12.7%; in test [1] (setting [5]) it was -28.1%; in test [1] (setting [4]) it was 11%. Besides, the Potency result in the test with astro is “inactive”.
For `CCCCCCCCCCCCCCCC(=O)OC/C=C(C)/C=C/C=C(C)/C=C/C1=C(C)CCCC1(C)C`, the activity, negative = cell killing in test [1] (setting [2]) was -7.71%; in test [1] (setting [3]), 9.03%; in test [1] (setting [4]) it was 0.655%. Besides, the Potency in test [1] (tumour line A) is 20 µM (active). Moreover, the Potency result in the test on astro was “inactive”.
Regarding `CCCCCC(O)/C=C/C=O` (stereo not drawn), the activity, negative = cell killing in test [1] (setting [2]) is 5.27%; in test [1] (setting [3]), -8.74%; in test [1] (setting [5]), -27.6%; in test [1] (setting [4]) it was 8.89%. The Potency result in the test with astro was “inactive”.

The values above are taken from PubChem BioAssay (NCATS).
